# The campaign covered roughly 290,000 compounds. About 2,200 (0.76%) were called active. This is one part of a sample in which actives are shown more often than they occur. No stated cut-off is given here; in the data, active means inhibition above about 30%; inconclusive means no clear call, values can overlap the other calls; inactive means below that.
# Target: Protein RecA (Mycobacterium tuberculosis (strain ATCC 25618 / H37Rv)) (UniProt P9WHJ3)
# Experiment: Mtb RecA intein splicing inhibitors, primary screen, biochemical, fluorescence, HTS (AID 2221);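 further: 0% = vehicle wells and 100% = reference inhibitor control wells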
# Conditions: cell-free RecA intein splicing, active compounds read high, concentration not given here
# Chain of Protein RecA (Mycobacterium tuberculosis (strain ATCC 25618 / H37Rv)) (P9WHJ3 whole entry, looked up): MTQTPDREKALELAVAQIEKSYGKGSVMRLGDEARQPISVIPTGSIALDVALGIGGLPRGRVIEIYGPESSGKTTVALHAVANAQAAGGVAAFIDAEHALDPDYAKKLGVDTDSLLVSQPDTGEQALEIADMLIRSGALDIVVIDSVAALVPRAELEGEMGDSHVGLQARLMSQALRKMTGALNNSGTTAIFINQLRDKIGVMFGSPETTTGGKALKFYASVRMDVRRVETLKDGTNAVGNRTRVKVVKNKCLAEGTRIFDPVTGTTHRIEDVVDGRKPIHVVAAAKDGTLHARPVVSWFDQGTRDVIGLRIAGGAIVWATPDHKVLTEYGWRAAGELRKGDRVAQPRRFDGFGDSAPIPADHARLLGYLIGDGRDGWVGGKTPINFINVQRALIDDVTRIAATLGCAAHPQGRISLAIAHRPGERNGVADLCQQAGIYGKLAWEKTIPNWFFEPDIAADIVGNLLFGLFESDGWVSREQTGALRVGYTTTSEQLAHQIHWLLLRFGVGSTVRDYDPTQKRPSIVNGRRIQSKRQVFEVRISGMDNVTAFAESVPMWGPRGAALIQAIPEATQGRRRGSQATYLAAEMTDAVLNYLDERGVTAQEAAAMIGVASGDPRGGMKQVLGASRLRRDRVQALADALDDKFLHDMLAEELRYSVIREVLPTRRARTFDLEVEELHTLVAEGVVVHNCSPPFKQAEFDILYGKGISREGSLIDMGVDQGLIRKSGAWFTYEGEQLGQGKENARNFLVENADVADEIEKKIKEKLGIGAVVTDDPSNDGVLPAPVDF
row,Structure (SMILES),inhibition
1,O=C(CSc1nc(Nc2ccccc2)nc(N2CCOCC2)n1)Nc1cc(Cl)ccc1O,2.06% (inactive)
2,CNC(=O)COC(=O)c1cc(-c2ccc(OC)cc2)nc2ccccc12,-2.37% (inactive)
3,CCCc1[nH]nc2c1C(c1ccc(OC(=O)c3ccco3)cc1)C(C#N)=C(N)O2 (stereo unspecified),81.6% (active)
4,Cc1nn(Cc2ccccc2)c(C)c1NS(=O)(=O)c1ccccc1,1.17% (inactive)
5,O=C1/C(=C\c2ccc3c(c2)OCO3)N2CCC1CC2,-0.267% (inactive)
6,Cn1c(=O)c2sccc2n(Cc2ccc(Br)cc2)c1=O,1.32% (inactive)
7,Cc1cc(Nc2cccc(C)c2C)n2ncnc2n1,0.489% (inactive)
8,COc1ccc(N=C(C)c2sc3ccccc3c2O)cc1,0.51% (inactive)
9,COCc1[nH]nc2c1C(C1C=CCCC1)C(C#N)=C(N)O2 (stereo unspecified),-0.266% (inactive)
10,COc1cccc(OCCCN2CCCCCC2)c1,-1.65% (inactive)
11,O=C(CCNS(=O)(=O)c1cccs1)N1CCN(c2ccc(F)cc2)CC1,-0.494% (inactive)
12,COc1ccc(NC(=O)c2cc(-c3ccc(C)cc3)on2)cc1,-0.468% (inactive)
13,CCOc1c(Br)cc(/C=C2\C(=O)N(CCC#N)N=C2C)cc1OC,89.5% (active)
14,C=CCOc1ccc(/C=C2/C(=O)ON=C2C)cc1OCC,0.545% (inactive)
15,CC(C)c1ccc(N(C(=O)c2ccco2)C(C(=O)NC2CCCC2)c2cccnc2)cc1 (stereo unspecified),2.58% (inactive)
16,O=c1[nH]n2c(-c3ccccc3)nc(O)c2c2ccccc12,-1.37% (inactive)
17,CC(C)[C@H](NC(=O)OCc1ccccc1)C(=O)OCc1ccccc1,7.54% (inactive)
18,COCC(C)OC(=O)c1c(N)n(CCCN2CCOCC2)c2nc3ccccc3nc12 (stereo unspecified),-97.2% (inactive)
19,CCCOc1ccc(/C=N/NC(=O)C2CC2)c(OCCC)c1,-1.61% (inactive)
20,ClC1(Cl)CC1CSc1ncn[nH]1 (stereo unspecified),-0.379% (inactive)
21,COc1ccc(-c2nnc(SC(=O)N3c4ccccc4Sc4ccccc43)o2)cc1,46.6% (active)
22,O=[N+]([O-])c1ccc(N2CCN(c3ccc(F)cc3)CC2)cn1,0.617% (inactive)
23,Cc1c(-c2nn(C)c(=O)c3ccccc23)oc2ccc(F)cc2c1=O,88.2% (active)
24,Cc1cc(C)nc(Nc2cc([N+](=O)[O-])ccc2C)n1,-2.26% (inactive)

row,Structure (SMILES),inhibition
1,N=C1/C(=C/c2cccn2-c2cccc([N+](=O)[O-])c2)C(=O)N=C2SC=CN12,-0.963% (inactive)
2,CCCc1[nH]nc2c1C(c1ccc(OC)c(Cn3nc(C)c(Br)c3C)c1)C(C#N)=C(N)O2 (stereo unspecified),16.3% (inactive)
3,CC(C)C(C)NC(=O)COc1nc2ccccc2nc1N(C)C1CCCCC1 (stereo unspecified),-2.05% (inactive)
4,COc1ccc(Nc2ncc(F)c(N3CCOCC3)n2)cc1,-0.77% (inactive)
5,CCOC(=O)N1CCC(NC(=O)COc2cc(=O)n(C)c3ccccc23)CC1,-3.15% (inactive)
6,Cc1ccc(S(=O)(=O)CC(=O)Nc2nnc(C)s2)cc1,-0.704% (inactive)
7,COc1ccc(-c2nnc(SCc3cccnc3)o2)cc1,-3.4% (inactive)
8,COc1cc(OC)c(S(=O)(=O)Nc2ccccc2C(=O)O)cc1S(=O)(=O)Nc1ccccc1C(=O)O,-1.6% (inactive)
9,CCN(CC)c1ccc([N+](=O)[O-])c2cccnc12,14.5% (inactive)
10,Cc1ccc(C)c(NC(CC(=O)c2ccccc2)C(=O)OCC(=O)c2cccs2)c1 (stereo unspecified),-3.12% (inactive)
11,CCC1=C(C(=O)OC)C(c2cc(OC)ccc2OC)C(C#N)=C(N)O1 (stereo unspecified),-1.35% (inactive)
12,CC(C)CC(=O)Nc1nnc(S(=O)(=O)N(C)c2ccc(Cl)cc2)s1,-1.1% (inactive)
13,CC(C)OC(=O)CN1C(=O)C(=O)c2ccccc21,40% (active)
14,CCN=c1sc(C(=O)Nc2ccccc2)c(C)n1CC,-1.39% (inactive)
15,N#Cc1c(N2CCCCC2)nc(N)c2c(N)nc(SCC(=O)O)cc12,61.1% (active)
16,CC1=NNC(=O)C1CCC(=O)N/N=C\c1ccc(Cl)c(Cl)c1 (stereo unspecified),0.906% (inactive)
17,COCCNC(=O)COc1ccc(N(C)S(=O)(=O)c2ccc3ccccc3c2)cc1,2.67% (inactive)
18,COc1ccc(C2NC(=S)NC3=C2CCc2ccccc23)cc1OC (stereo unspecified),45.9% (active)
19,CC(CCn1cccn1)NC(=O)CCc1nnc(CCc2ccccc2)o1 (stereo unspecified),36.9% (active)
20,COc1ccccc1CC(=O)NCCc1c[nH]c2ccccc12,3.54% (inactive)
21,CCOc1ccc(-n2c(SCC(N)=O)nnc2-c2ccco2)cc1,1.21% (inactive)
22,COc1ccc(Nc2ncnc3ccc(Br)cc23)c(OC)c1,-1.95% (inactive)
23,COc1ccc(-c2cc(C(=O)n3cnc4ccccc43)c3ccccc3n2)cc1,37.7% (active)
24,O=C(CSc1nc2[nH]ncc2c(=O)[nH]1)Nc1ccc(F)cc1,-1.71% (inactive)

row,Structure (SMILES),inhibition
1,CC1=NN(Cc2ccccc2)C(=O)/C1=C/c1ccc(N(C)C)cc1,42.9% (active)
2,CC(C)(C)n1nc(Cc2cccc3ccccc23)c(C#N)c1N,4.34% (inactive)
3,Cc1cc(Cl)nc(NC(=O)Nc2cccc(Cl)c2)n1,-0.873% (inactive)
4,C[C@H](C(=O)CC(=O)OC(C)(C)C)[C@H](O)c1ccc(C(F)(F)F)cc1,0.927% (inactive)
5,CCOC(=O)c1cc(NC(=O)c2ccc(Cl)cc2)c(=O)oc1-c1ccccc1,-0.694% (inactive)
6,COc1ccc(CNC(=O)CN(c2ccc(OC)c(Cl)c2)S(=O)(=O)c2ccc(C)cc2)cc1,-0.316% (inactive)
7,CC(C)(C)C(=O)N1CCC[C@@]1(CO)C(=O)O,-0.553% (inactive)
8,CSCC[C@H](NC(=O)N1CCn2c1nc1ccccc12)C(=O)NC1CCCCC1,0.784% (inactive)
9,CC(=O)c1c(C)c[nH]c1C,0.735% (inactive)
10,CCCCCCCCCCOC(=O)Cn1c(COc2cccc(OC)c2)[n+](C)c2ccccc21,51.1% (active)
11,O=C(Cc1ccccc1)Nc1cccc(NC(=O)c2ccccc2)c1,-3.56% (inactive)
12,COc1ccccc1/C=N\Nc1cc(C)nc(-n2nc(C)cc2C)n1,0.767% (inactive)
13,Cc1cccc(NC(=O)c2nc[nH]c2C(=O)NCC(=O)OCc2ccccc2)c1,-3.32% (inactive)
14,O=C(CSc1nc2ccccc2c(=O)[nH]1)Nc1nc(-c2ccc(Br)cc2)cs1,1.49% (inactive)
15,O=C(O)C1CCCN(CCC=C(c2ccccc2)c2ccccc2)C1 (stereo unspecified),-1.43% (inactive)
16,CCCC/C(C)=N/NC(=O)NC1CCCCC1,-5.59% (inactive)
17,CCN(CC)c1ccc2oc(=O)c(C)nc2c1,30.2% (active)
18,Cc1nc(CNS(=O)(=O)c2cc([N+](=O)[O-])ccc2C)cs1,-3.48% (inactive)
19,CC(Oc1cccc(Cl)c1)C(=O)NC1CC(C)(C)NC(C)(C)C1 (stereo unspecified),1.06% (inactive)
20,Cc1cc(C=O)c(C)n1-c1ccc(NC2CCCCC2)c([N+](=O)[O-])c1,15.3% (inactive)
21,CCN1C(=O)[C@@H]2[C@@H](c3ccc(-c4ccccc4)cc3)N3CCCC[C@@]3(C(=O)OC)[C@@H]2C1=O,2.14% (inactive)
22,CCOC(=O)N1CCC(NC(=O)CCc2ccccc2)CC1,-0.782% (inactive)
23,Cn1c2c(c(=O)n(C)c1=O)C(c1cccc(F)c1)C(C#N)=C(N)O2 (stereo unspecified),-1.55% (inactive)
24,O=C(Nc1ccc(Cl)cc1)C1c2cccc[n+]2CC(=O)N1Cc1ccc2c(c1)OCO2 (stereo unspecified),36.5% (active)

row,Structure (SMILES),inhibition
1,CC(CNc1ccc([N+](=O)[O-])c2cccnc12)Nc1c([N+](=O)[O-])cc(C(F)(F)F)cc1[N+](=O)[O-] (stereo unspecified),1.36% (inactive)
2,CC1(N2CCOCC2)CC2(O)C(=[N+]1[O-])CCc1nonc12 (stereo unspecified),59.8% (active)
3,O=C1c2cccc3c([N+](=O)[O-])ccc(c23)C(=O)N1CC1CCCO1 (stereo unspecified),-70.4% (inactive)
4,COc1ccc2c(c1O)-c1cccc3c1[C@@H](C2)N(C)CC3,-6.28% (inactive)
5,COC(=O)c1nc(NC(=O)c2ccc(C(C)(C)C)cc2)n[nH]1,32.8% (active)
6,COc1ccc(C(=O)NC2CC(C)(C)Cc3c2cnn3-c2ccccc2C)o1 (stereo unspecified),3.96% (inactive)
7,CCC(C)N(C(=O)Cn1nc(C)c([N+](=O)[O-])c1C)C1CCS(=O)(=O)C1 (stereo unspecified),2.19% (inactive)
8,CCOc1ccc(N2CC(C(=O)N/N=C/c3sccc3C)CC2=O)cc1 (stereo unspecified),-0.809% (inactive)
9,COc1ccc(C2/C(=C(/O)c3ccccc3)C(=O)C(=O)N2C)c(OC)c1 (stereo unspecified),1.48% (inactive)
10,COC(=O)c1ccc(-n2cnc3ccccc32)nc1,-0.81% (inactive)
11,CCCCCCNS(=O)(=O)c1ccccc1Br,8.15% (inactive)
12,CCN(C(=O)CSc1nnc(-c2ccc(OC(F)F)cc2)n1N)C1CCS(=O)(=O)C1 (stereo unspecified),-2.58% (inactive)
13,C#CCN1C(=O)C(O)(CC(=O)c2cc(OC)ccc2OC)c2ccccc21 (stereo unspecified),2.4% (inactive)
14,Cc1ccc(N(Cc2cc3ccccc3[nH]c2=O)C(=O)c2cccs2)cc1,0.4% (inactive)
15,COc1ccc(NC(=O)/C(Cl)=C(/Cl)S(=O)Cc2ccc(C)cc2)cn1 (stereo unspecified),89% (active)
16,Cc1cc(C)c(NC(=O)CN2C(=O)NC(Cc3ccccc3)C2=O)c(C)c1 (stereo unspecified),0.835% (inactive)
17,CCCc1nnc(NC(=O)CCC(=O)NC2CC2)s1,-1.59% (inactive)
18,Cc1cc(C(=O)CCl)c(C)n1CC1COc2ccccc2O1 (stereo unspecified),40.6% (active)
19,CN1c2ccc(C=O)c3c(C=O)ccc(c23)N(C)C1(C)C,63.9% (active)
20,O=S(=O)(Nc1ccc(O)c2ccccc12)c1ccc(OC(F)(F)F)cc1,95.2% (active)
21,Cc1cc(NC(=O)CCC2COc3ccccc3O2)no1 (stereo unspecified),2.09% (inactive)
22,Cc1cccc(OC(C)C(=O)N2CCc3ccccc3C2)c1 (stereo unspecified),0.662% (inactive)
23,CC1CCC(NC(=O)C2c3ccccc3C(=O)N2Cc2ccc3c(c2)OCO3)CC1 (stereo unspecified),-1.41% (inactive)
24,O=C(COc1coc(CN2CCN(c3ccccc3F)CC2)cc1=O)N1CCc2ccccc21,-2.58% (inactive)

# Source: PubChem BioAssay AID2221 (Broad Institute, 2009)
